Compounds with a hit are over-represented: about 18% of the library has one in this group of screens.
CtBP-E1A inh: inhibitors of CtBP/E1A interaction. AlphaScreen GST-E1A/His-CtBP binding, 1536-well; hits give low values. activity change, % (no concentration beside the values). hit rate 0.49% among 340,000; in the data active = activity change below about -65%; inconclusive = mostly about -30% to -63%
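In 5 uL wells, 23 nL compound meets equimolar GST-E1A and His-CtBP (5X stock 125 nM each) for 2 h, 37 °C. Beads (5X, 50 ug/mL) then 1 h, 37 °C, dark.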
TDP1 block: TDP1 (human) enzyme inhibition | hit rate 0.28% among 350,000 | recombinant TDP1, AlphaScreen DNA substrate cleavage | Potency, µM (doses to about 130 µM), hits mostly inhibitors | Q9NUW8; also: nearly all actives have a fitted effect of over 40% in size
Target sequence (Q9NUW8 whole entry, looked up): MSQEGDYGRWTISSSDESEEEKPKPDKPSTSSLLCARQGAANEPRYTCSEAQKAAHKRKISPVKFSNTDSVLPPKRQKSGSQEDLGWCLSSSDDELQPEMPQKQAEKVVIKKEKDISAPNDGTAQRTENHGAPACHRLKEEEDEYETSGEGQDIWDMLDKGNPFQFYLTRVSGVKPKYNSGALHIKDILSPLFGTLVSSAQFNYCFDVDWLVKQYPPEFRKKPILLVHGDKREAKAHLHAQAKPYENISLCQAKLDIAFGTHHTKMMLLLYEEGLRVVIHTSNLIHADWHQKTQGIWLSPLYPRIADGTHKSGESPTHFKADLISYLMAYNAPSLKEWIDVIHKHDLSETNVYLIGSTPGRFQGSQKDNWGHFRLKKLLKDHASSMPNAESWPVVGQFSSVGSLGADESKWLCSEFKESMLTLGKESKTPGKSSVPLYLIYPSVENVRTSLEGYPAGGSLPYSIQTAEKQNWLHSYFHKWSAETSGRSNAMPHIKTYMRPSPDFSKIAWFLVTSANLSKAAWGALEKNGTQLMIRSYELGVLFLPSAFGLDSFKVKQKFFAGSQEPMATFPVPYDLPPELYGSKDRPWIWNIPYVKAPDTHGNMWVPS
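E. coli-derived human Tdp1, 1 nM final. Cpd preinc 15 min RT; substrate 15 nM final, 5 min RT; AS bead mix 10 ug/ml final, 10 min RT. Signal loss = tyrosine-FITC cleavage. No-enzyme wells = max signal.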
IL-1B inflam inh: inhibitors of inflammasome signaling (IL-1 beta secretion) | THP-1 LPS/ATP IL-1B secretion, AlphaLISA, 16 h; hits give low values | activity change, % at 57.5 µM | hit rate 4.7% among 360,000 | AID 743279; in the data active = activity change below about -50%; inconclusive = mostly about -30% to -49%
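THP-1 cells pretreated 1 hr with compounds (up to 57.5 uM final), then stimulated with LPS (250 ng/mL final) plus ATP (1.25 mM final); secreted IL-1B measured by AlphaLISA after 16 hr, decreased signal indicating inhibition.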
TDP1 cell noCPT: qHTS for Inhibitors of human tyrosyl-DNA phosphodiesterase 1 (TDP1): qHTS in cells in absence of CPT. DT40 Tdp1-/- hTDP1 cells, no CPT, ATP luminescence, 48 h. Potency, µM (titrated, usually from 46.2 µM), hits mostly inhibitors. hit rate 15% among 420,000; also: nearly all actives have a fitted effect of over 55% in size
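No-CPT arm: Tdp1-/-;hTDP1 DT40 cells (400/well) plus compounds, incubated ≥48 hr at 37 °C. Readout CellTiter-Glo luminescence.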
DT40 TDP1 CPT: growth inhibition of DT40 Tdp1-/-;hTDP1 cells with camptothecin (screen for TDP1 inhibitors) | hit rate 12% among 420,000 | chicken DT40 Tdp1-/-;hTDP1 cells + 20 nM CPT, ATP luminescence, 48 h | Potency, µM (series often up to 46.2 µM), hits mostly inhibitors; also: nearly all actives have a fitted effect of over 55% in size
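Chicken DT40 Tdp1-/- cells complemented with human TDP1, 400 cells/well, exposed to compounds plus 20 nM camptothecin for at least 48 h at 37 C; viability read as ATP content by CellTiter-Glo luminescence.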
Six1-Eya2 blk: blocks human Six1 binding to Eya2. activity change, % (test concentration not listed). AID 651725. Q15475+O00167. AlphaScreen GST-Six1/His-Eya2 binding, biochemical; hits give low values. hit rate 0.56% among 360,000; in the data active = activity change below about -65%; inconclusive = mostly about -30% to -63%
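Six1/Eya2 binding was read as AlphaScreen signal after compounds were pinned into GST-Six1 plus His-tagged Eya2 (5X stock 250/500 nM) in pH 8.0 Tris/NaCl/TCEP buffer, beads added, then incubated 1 h, 37 C, dark.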
Of the large screens only hits and unclear results are named; the others gave an inactive call; ! = a repeat was not active. Unless noted, calls follow the shape of the dose curve; as a rule, active = well fitted curve in the direction sought with a large enough effect; inconclusive = small, poorly fitted or top-dose-only effect, or another doubt; inactive = no such curve, though single readings can be large; an effect the other way counts as inactive or inconclusive.

COc1ccc(NC(=O)CSCC(=O)N(C)Cc2c(F)cccc2Cl)cc1	TDP1 cell noCPT inconclusive, DT40 TDP1 CPT inconclusive (no result: TDP1 block)
COc1cc2c(=O)n(Cc3ccccc3)c(=O)n(CC(=O)C(C)(C)C)c2cc1OC	none (no result: TDP1 block)
COc1ccc(/C=N/N(Cc2ccccc2)c2ccccc2)cc1O	IL-1B inflam inh -86.2, TDP1 cell noCPT inconclusive, DT40 TDP1 CPT inconclusive, Six1-Eya2 blk inconclusive
COc1ccc(C)cc1-n1c(SCC(=O)Nc2cc(C)on2)nc2ccccc2c1=O	TDP1 cell noCPT 13µM, DT40 TDP1 CPT 10µM
O=C(N/N=C/c1cc([N+](=O)[O-])cc(Br)c1O)C12CC3CCC(CC(C3)C1)C2	TDP1 cell noCPT 23.1µM, DT40 TDP1 CPT inconclusive (no result: CtBP-E1A inh)
COc1ccc(CNc2cc(-c3ccc(OC)cc3)nc3nncn23)cc1	TDP1 cell noCPT 16µM, DT40 TDP1 CPT inconclusive (no result: CtBP-E1A inh, IL-1B inflam inh, Six1-Eya2 blk)
c1ccc2c(c1)[nH]c1ccncc12	none
COCCCn1c(-c2cccc(Cl)c2)nc2c1c(=O)[nH]c(=O)n2Cc1ccccc1	TDP1 cell noCPT 7.3µM, DT40 TDP1 CPT inconclusive (no result: TDP1 block)
CC(=O)Nc1ccc(S(=O)(=O)NCCOc2ccc(Cl)cc2C)cc1	TDP1 cell noCPT 13µM, DT40 TDP1 CPT 23µM
COc1cc(/C=N/Nc2cc(C)nc(NS(=O)(=O)c3ccc(C)cc3)n2)ccc1O	TDP1 cell noCPT inconclusive, Six1-Eya2 blk inconclusive
CCN(CC)S(=O)(=O)c1ccc(N2CCOCC2)c(NC(=O)c2ccc3c(c2)OCCO3)c1	TDP1 cell noCPT 21µM, DT40 TDP1 CPT 16µM (no result: TDP1 block)
COc1ccc(OC)c2sc(NC(=O)CCS(=O)(=O)c3ccccc3)nc12	TDP1 cell noCPT 4.61µM, DT40 TDP1 CPT 5.17µM (no result: TDP1 block)
Cc1nc(C(=O)Nc2cccc(Cl)c2)nn1-c1cc(OC(C)C)c(Cl)cc1Cl	TDP1 cell noCPT inconclusive, DT40 TDP1 CPT 16.4µM
COc1ccc(/C=C2/Sc3ccc(C(=O)N4CCOCC4)cc3NC2=O)cc1OC	DT40 TDP1 CPT inconclusive
CC(=O)Nc1ccc(NC(=O)c2oc3cc(C)c(C)cc3c2C)cc1	IL-1B inflam inh -50.5
CCOC(=O)c1cnc2ccc(C)cc2c1Sc1ccccc1	TDP1 cell noCPT 26µM, DT40 TDP1 CPT inconclusive
O=C(O)CCCn1cc(NC(=O)c2ccco2)cn1	none
COc1ccccc1NC(=O)c1ccccc1N(Cc1ccccc1)S(C)(=O)=O	TDP1 cell noCPT inconclusive, DT40 TDP1 CPT inconclusive (no result: CtBP-E1A inh, TDP1 block)
CCCc1nc2c(C)cc(Br)cn2c1Cc1ccccc1	TDP1 cell noCPT inconclusive, DT40 TDP1 CPT inconclusive (no result: TDP1 block)
CN1C(=O)C(C)(C)c2cc(S(=O)(=O)NCCc3ccc(Cl)cc3)ccc21	none (no result: TDP1 block)
O=C(N=Nc1c(O)[nH]c2ccc(Br)cc12)c1ccccc1-n1cccc1	CtBP-E1A inh inconclusive, TDP1 cell noCPT 2.59µM, DT40 TDP1 CPT 4.61µM, Six1-Eya2 blk inconclusive
Cc1c(C(=S)Nc2ccccc2)cnn1-c1ccccc1	DT40 TDP1 CPT 21µM
COc1cccc(CNC2CCCc3ccccc32)c1OC (stereo not drawn)	TDP1 cell noCPT inconclusive
CN(Cc1cccc(F)c1)C(=O)CSc1nnc(C2CC2)n1C1CC1	none
COC(=O)C[C@H]1c2ccccc2S(=O)(=O)N1C(C)C	none (no result: TDP1 block)
S=c1[nH]nc(-c2cccnc2)n1/N=C/C=C/c1ccco1	TDP1 block 40µM
CCCS(=O)(=O)N1CCCC(C(=O)NCCN(CC)c2ccccc2)C1 (stereo not drawn)	TDP1 cell noCPT inconclusive
CCCCNC(=O)C[C@@H]1C[C@@]2(C(=O)OC)CCCCC=C2N(Cc2ccccc2)C1=O	TDP1 cell noCPT inconclusive, DT40 TDP1 CPT inconclusive (no result: TDP1 block)
Cc1ccc(OCC(=O)N(c2ccc(C)cc2)S(=O)(=O)c2ccc(Cl)cc2)cc1	TDP1 cell noCPT inconclusive, DT40 TDP1 CPT inconclusive (no result: CtBP-E1A inh, IL-1B inflam inh, Six1-Eya2 blk)
